Experimental findings from PubChem BioAssay are described below.

Structures are written as SMILES. Values joined by “and” are separate entries in the source; they are usually repeats but may differ in a detail not shown here. Equal entries are not always repeated. Active and inactive are the calls of the source. Unless noted, how the calls were made is not given here.

Assay [1] in a line: P. berghei load reduction in hepatocytes – cell-based, HepG2, luciferase luminescence, HepG2 viability, primary screen (AID 624349; in the data active means parasite load remaining mostly below about 12%, no sharp cut-off; inactive means mostly above about 10%;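 further: 100% = mean of DMSO negative control wells on the same plate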). Particulars: P. berghei liver stage in HepG2, luciferase luminescence, concentration not given here; parasite load remaining: stronger effect = lower value; viability: measured here: HepG2 viability without parasites.
Assay [2] can be described thus: signal quenchers or enhancers, Cy5 substrate/SSB – biochemical, NIH Clinical Collection, E. coli SSB, artefact control for HCV NS3 helicase inhibitor project (AID 743268). As to conditions: Cy5-oligo bound E. coli SSB, fluorescence interference.
For assay [3], the system named is Hepatitis C virus NS3 helicase. Briefly: blockers of NS3h binding to DNA – biochemical, fluorescence polarization, NIH Clinical Collection, primary screen (AID 743270). Particulars: NS3 helicase binding to Cy5-dT15 DNA, stronger effect = higher value, concentration not given here. A general note: Polarisation of emitted light reports the rotation of a fluorescent probe.
Assay [4] has as its target Single-stranded DNA-binding protein (Escherichia coli (strain K12)) (UniProt P0AGE0). Briefly: SSB-ssDNA binding inhibitors – biochemical, fluorescence polarization, NIH Clinical Collection, counter-screen for HCV NS3 helicase inhibitor project (AID 743271; in the data active means inhibition above about 28%). As to conditions: E. coli SSB-DNA binding, stronger effect = higher value, concentration not given here.
Assay [5] can be described thus: compounds distorting NS3 helicase fluorescence signal – biochemical, NIH Clinical Collection, artefact control for HCV NS3 helicase inhibitor project (AID 743272).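 Further: HCV NS3 helicase with a Cy5 labelled single stranded DNA probe.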 Particulars: fluorescence interference counterscreen, HCV NS3 helicase assay; stronger effect = lower value. (In general: Counterscreens check selectivity or assay interference.)
Assay [6] can be described thus: Wnt pathway potentiators raising nuclear beta-catenin – imaging, WNT3A-conditioned medium, mouse C2C12, NPC library, primary screen (AID 1117326; in the data active means nuclear beta-catenin stimulation mostly above about 4.2%, no sharp cut-off; inactive means mostly below about 10%). Particulars: stronger effect = higher value.
The nature of assay [7]: stimulators of insulin release from INS-1E, primary screen, cell-based, 5 mM glucose, NPC library (AID 1117329;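 active means compound raises insulin release from rat beta cells at 5 mM glucose, no numeric limit stated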). As to conditions: rat INS-1E insulin secretion, at 10 µM, stronger effect = higher value.
Assay [8] is described as follows: growth inhibition of GSK3B-pretreated HCT116 cells – cell-based, CellTiter-Glo, 0.2 to 20 µM (AID 1117336;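 active means compounds lowering colon cancer cell viability after pretreatment blocking the GSK3B kinase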). As to conditions: HCT116 viability after GSK3B inhibitor, at 20 µM, stronger effect = higher value. Background: ATP-based viability assays read luminescence as a measure of living cells.
The nature of assay [9]: inhibition of endothelial tube formation, primary screen, imaging, VEGF stimulated, CD31 staining, tube area, NPC library (AID 1117340;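 active means compound that reduces growth-factor-driven endothelial tube area in a mixed cell culture, no cutoff stated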). Particulars: VEGF-stimulated ADSC/ECFC co-culture, at 10 µM, stronger effect = higher value.
A short description of assay [10]: GLP1 release stimulators, primary, NCI-H716, NPC library (AID 1117341;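 active means compound raises GLP1 secretion from the human gut endocrine cells, with no numeric limit stated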). As to conditions: NCI-H716 cells, at 10 µM, stronger effect = higher value.
A short description of assay [11]: HCT116 colon cancer cell growth inhibition, primary screen, CellTiter-Glo luminescence, NPC library (AID 1117342;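 active means compounds that lower survival of HCT116 colon cancer cells in the luminescence readout, no numeric limit stated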). As to conditions: at 20 µM (top of the series).
Assay [12] can be described thus: reduced SW480 viability measured with CellTiter-Glo, NPC library, primary (AID 1117343;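 active means compounds that lower viability of the colon cancer cells in the luminescence readout, with no numeric limit stated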). As to conditions: CellTiter-Glo luminescence; at 20 µM (top of the series).
Assay [13] in a line: NPC library primary testing for decreased DLD-1 cell viability via CellTiter-Glo (AID 1117346;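 active means compounds that lower survival of DLD-1 colon cancer cells in the luminescence readout, no cutoff given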). Particulars: DLD-1 viability, CellTiter-Glo luminescence; at 20 µM (top of the series).
The target in assay [14] is 6-phosphogluconate dehydrogenase, decarboxylating (Homo sapiens) (UniProt P52209). Briefly: inhibition of human phosphogluconate dehydrogenase – biochemical, recombinant enzyme, NADPH absorbance, primary screen (AID 1159550;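 active means at least 20% inhibition of 6-phosphogluconate dehydrogenase activity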). As to conditions: recombinant 6PGD, NADPH absorbance 341 nm; at 10 µM; stronger effect = higher value.
Assay [15] can be described thus: EMT-state selective cytotoxicity in co-culture – imaging, PC-3E GFP, TEM4-18 mCherry, primary screen (AID 1345086;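 active means compounds killing one labelled cell type while sparing the other, by normalised counts and ratio limits, not self-fluorescent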;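 on all read-outs here: cells exposed to compound for 72 h before imaging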;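 on red/green cell ratio (normalised): normalised mesenchymal count divided by normalised epithelial count so high means epithelial killing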). Particulars: PC-3E GFP / TEM4-18 mCherry co-culture, imaging cell counts, at 1 µM; for red/green cell ratio (normalised): actives lie on both sides, counts scaled to control wells, 1 = unselective.
The nature of assay [16]: MELAS cybrid and Rieske KO viability enhancers – cell-based, MELAS cybrids, Rieske KO mouse fibroblasts, CellTiter-Glo, primary screen (AID 1508586;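 active means mean z-score across replicates of 1.96 or higher in either the MELAS or the Rieske mutant cell line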;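 further: z relative to plate mean and SD of compound and empty wells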). Particulars: low glucose.
The target in assay [17] is NAD(+) hydrolase SARM1 (Homo sapiens) (UniProt Q6SZW1). The experiment in a line: blocking NAD cleavage by SARM1 SAM-TIR – cell lysate, NAD-Glo luminescence (AID 1508614;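 active means compound whose remaining NAD level is above about 45 nM, limit read from the data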). Particulars: SAM-TIR HEK293T lysate NADase, at 1 µM, stronger effect = higher value.
The target in assay [18] is Mitogen-activated protein kinase 7 (Homo sapiens) (UniProt Q13164). Briefly: Gal4-ERK5 driven luciferase induction – cell-based, HTS, primary screen (AID 1508626;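 active means luciferase signal above three times the same-plate solvent-only control wells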;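 further: luciferase driven by Gal4-ERK5 fusion binding five Gal4 sites before minimal TATA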). As to conditions: HeLa Gal4-ERK5 transactivation, 18 h, at 5 µM, stronger effect = higher value.
In another assay the test system is F380Y. The experiment in a line: BK channel mutant inhibitors and activators – cell-based, U2OS BacMam, thallium flux, beta subunits, selectivity assay, profiling panel (AID 1259406;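 active means thallium flux through the channel raised or lowered by more than 3 SD from vehicle-only wells, actives on both sides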;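 further: initial slope of Thallos dye fluorescence rise after thallium is added; log ratio against the mean of 0.3% DMSO vehicle wells on the same plate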). Particulars: U2OS BacMam BK variants, at 30 µM.
The nature of assay [19]: viability loss with induced miR-34 in A549 – imaging, A549 dox-inducible miR-34, nuclei and caspase counts, primary screen (AID 1347080). As to conditions: A549 miR-34 inducible, Hoechst nuclei count, 48 h; measured here: total cells without miR-34 induction.
Setting [20] is: measured here: epithelial PC-3E GFP cell survival.
[21] abbreviates: measured here: mesenchymal TEM4-18 mCherry cell survival.
Where [22] appears, read: MELAS cybrid survival, CellTiter-Glo 48 h, stronger effect = higher value.
Where [23] appears, read: Rieske KO mouse fibroblast survival, CellTiter-Glo 72 h.

6-phosphogluconate dehydrogenase, decarboxylating (Homo sapiens), sequence (P52209 whole entry, looked up): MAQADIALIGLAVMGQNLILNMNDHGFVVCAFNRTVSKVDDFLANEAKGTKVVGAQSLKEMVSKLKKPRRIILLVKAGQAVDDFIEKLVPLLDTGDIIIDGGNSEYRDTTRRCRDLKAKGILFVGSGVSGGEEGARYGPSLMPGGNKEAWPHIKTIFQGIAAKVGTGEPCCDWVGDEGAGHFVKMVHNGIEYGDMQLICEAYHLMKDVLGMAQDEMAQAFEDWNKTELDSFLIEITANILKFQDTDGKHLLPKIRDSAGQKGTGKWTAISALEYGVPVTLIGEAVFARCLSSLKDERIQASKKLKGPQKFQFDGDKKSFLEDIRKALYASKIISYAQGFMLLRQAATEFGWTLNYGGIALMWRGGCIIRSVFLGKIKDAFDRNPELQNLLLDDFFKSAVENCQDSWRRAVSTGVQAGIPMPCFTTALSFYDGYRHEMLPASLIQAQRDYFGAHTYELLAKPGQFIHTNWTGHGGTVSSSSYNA
NAD(+) hydrolase SARM1 (Homo sapiens), sequence (Q6SZW1 whole entry, looked up, the tested form may be a part): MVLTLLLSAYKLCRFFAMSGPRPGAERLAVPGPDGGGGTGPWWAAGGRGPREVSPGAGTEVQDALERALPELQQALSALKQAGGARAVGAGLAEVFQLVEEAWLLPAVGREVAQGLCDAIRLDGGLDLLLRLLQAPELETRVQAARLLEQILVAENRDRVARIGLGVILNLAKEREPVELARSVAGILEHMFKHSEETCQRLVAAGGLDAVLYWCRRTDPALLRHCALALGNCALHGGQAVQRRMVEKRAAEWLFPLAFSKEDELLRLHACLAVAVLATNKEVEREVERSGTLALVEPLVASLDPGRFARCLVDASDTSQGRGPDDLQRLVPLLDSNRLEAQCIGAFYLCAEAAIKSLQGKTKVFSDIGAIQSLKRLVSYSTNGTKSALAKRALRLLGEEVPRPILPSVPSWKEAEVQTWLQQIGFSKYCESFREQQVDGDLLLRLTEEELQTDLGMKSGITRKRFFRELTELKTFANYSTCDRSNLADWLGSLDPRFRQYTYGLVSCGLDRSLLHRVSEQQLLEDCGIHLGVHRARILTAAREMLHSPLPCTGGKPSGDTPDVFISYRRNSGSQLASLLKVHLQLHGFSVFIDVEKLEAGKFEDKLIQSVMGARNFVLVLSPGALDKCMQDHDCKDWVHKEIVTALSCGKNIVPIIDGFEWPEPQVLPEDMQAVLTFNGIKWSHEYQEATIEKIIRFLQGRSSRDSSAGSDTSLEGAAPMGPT
Mitogen-activated protein kinase 7 (Homo sapiens), sequence (Q13164 whole entry, looked up, the tested form may be a part): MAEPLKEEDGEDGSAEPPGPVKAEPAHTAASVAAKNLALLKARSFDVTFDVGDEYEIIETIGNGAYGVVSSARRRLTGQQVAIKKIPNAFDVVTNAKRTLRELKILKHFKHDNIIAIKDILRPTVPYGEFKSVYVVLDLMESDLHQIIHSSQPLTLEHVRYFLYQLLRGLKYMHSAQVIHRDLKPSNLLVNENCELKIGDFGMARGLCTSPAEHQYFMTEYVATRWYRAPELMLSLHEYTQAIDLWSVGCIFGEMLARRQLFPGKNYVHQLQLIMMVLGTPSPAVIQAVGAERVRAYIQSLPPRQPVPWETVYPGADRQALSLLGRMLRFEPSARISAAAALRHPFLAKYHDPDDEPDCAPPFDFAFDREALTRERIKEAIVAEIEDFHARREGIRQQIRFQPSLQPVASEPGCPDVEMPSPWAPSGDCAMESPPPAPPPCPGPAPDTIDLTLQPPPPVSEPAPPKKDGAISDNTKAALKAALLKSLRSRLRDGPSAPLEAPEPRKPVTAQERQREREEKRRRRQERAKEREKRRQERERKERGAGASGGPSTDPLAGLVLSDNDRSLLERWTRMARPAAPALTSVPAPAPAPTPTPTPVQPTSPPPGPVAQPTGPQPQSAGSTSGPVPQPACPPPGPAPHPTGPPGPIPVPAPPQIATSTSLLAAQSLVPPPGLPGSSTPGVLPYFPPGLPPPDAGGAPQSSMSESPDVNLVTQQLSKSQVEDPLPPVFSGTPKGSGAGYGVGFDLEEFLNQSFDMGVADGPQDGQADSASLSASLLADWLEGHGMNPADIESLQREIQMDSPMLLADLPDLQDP

As to `CN(C)C(=O)Oc1ccc[n+](C)c1`, in assay [1], the parasite load remaining was 46.4% (inactive) and 38.1% (inactive) and 33.2% (inactive). Further, the viability – broadly, the share of living cells, or the viability signal relative to a control – in assay [1] was 90.6% and 93.2% and 82.1%. The fluorescence ratio is 1.01 (inactive) in assay [2] and 0.97 (inactive) in assay [5]. Further, the inhibition (usually the drop in the measured response relative to a control, in per cent) is 0.45% (inactive) in [3], 0.29% (inactive) in assay [4] and -7.31% (inactive) in assay [14]. For the same molecule, the nuclear beta-catenin stimulation is 0.1% (inactive) in assay [6] (at 10 µM) and 10.5% in [6] (stimulation, at 2 µM). Moreover, the insulin secretion stimulation in [7] is 0.95% (inactive). Also, the viability decrease in [8] was 10.7% (inactive). For the same molecule, the tube area decrease in [9] is -21.1% (inactive). The GLP1 secretion stimulation in assay [10] is -3.2% (inactive). In addition, the inhibition of viability in assay [11] is -1% (inactive). Moreover, the viability decrease (inhibition) was -8.3% (inactive) in assay [12] and -12.1% (inactive) in [13]. In assay [15], the red/green cell ratio (normalised) is 1.32 (inactive). The normalised cell number came out at 1.15 in [15] (setting [20]) and 1.53 in [15] (setting [21]). Moreover, the z-score in assay [16] (setting [22]) was 0.178 (inactive) and 0.175 (inactive); in [16] (setting [23]), 0.0482 and -0.383. Besides, in [17], the remaining NAD is 10 nM (inactive). Further, the luciferase signal in assay [18] was 48 AU (inactive). Moreover, the log fold change Tl+ flux in the assay with F380Y was -0.00126 (inactive).
`CC(C)(C)NCC(O)c1cc(O)cc(O)c1` (stereo unspecified): the figures for the fluorescence ratio in assay [2] and in [5] were 1.05 (inactive) and 1.04 (inactive), respectively. Moreover, the inhibition is -2.27% (inactive) in assay [3], -3.53% (inactive) in [4] and -13.6% (inactive) in [14]. For the same molecule, the nuclear beta-catenin stimulation in [6] (at 10 µM) is 1.5% (inactive); in assay [6] (stimulation, at 2 µM) it was 3.1%. The insulin secretion stimulation in [7] was -1% (inactive). Besides, the viability decrease in [8] was -25.1% (inactive). The tube area decrease in [9] is -9.7% (inactive). Besides, the GLP1 secretion stimulation in [10] is 1.4% (inactive). The inhibition of viability in assay [11] was 3.9% (inactive). The viability decrease (inhibition) in assay [12] is 20.2% (inactive); in assay [13] it was -3.5% (inactive). In addition, in [15], the red/green cell ratio (normalised) is 1.28 (inactive). Moreover, the normalised cell number in assay [15] (setting [20]) was 0.91; in [15] (setting [21]), 1.16. Besides, the cell count in assay [19] was 10100 and 11300 and 12600. Further, the z-score was -0.672 (inactive) in [16] (setting [22]) and -0.203 in assay [16] (setting [23]). In addition, in [17], the remaining NAD is 10 nM (inactive). Besides, the luciferase signal in assay [18] is 108 AU (inactive). Also, in the assay with F380Y, the log fold change Tl+ flux is 0.00388 (inactive).
As to `Nc1nc(N)c2nc(-c3ccccc3)c(N)nc2n1`, the fluorescence ratio is 1.01 (inactive) in assay [2] and 0.9 (inactive) in assay [5]. The inhibition in [3] is 7.73% (inactive); in [4], 7.91% (inactive); in [14] it was 13.3% (inactive). The nuclear beta-catenin stimulation was 17.3% (inactive) in assay [6] (at 10 µM) and 4.7% in [6] (stimulation, at 2 µM). Moreover, the insulin secretion stimulation in assay [7] was -0.7% (inactive). The viability decrease in [8] is 91.2% (active). For the same molecule, in [9], the tube area decrease is 10.4% (inactive). The GLP1 secretion stimulation in assay [10] is 2.6% (inactive). For the same molecule, the inhibition of viability in [11] is 83% (active). The viability decrease (inhibition) in assay [12] was 75.8% (active); in assay [13] it was 0.75% (inactive). The red/green cell ratio (normalised) in assay [15] was 1.25 (inactive). The figures for the normalised cell number in assay [15] (setting [20]) and in [15] (setting [21]) were 1 and 1.25, respectively. In addition, the z-score in [16] (setting [22]) was -0.205 (inactive) and 1.1 (inactive); in assay [16] (setting [23]), -0.161 and 0.254. Besides, the remaining NAD in [17] is 10 nM (inactive). Also, the luciferase signal in assay [18] was 48 AU (inactive). In addition, in the assay on F380Y, the log fold change Tl+ flux is 0.00573 (inactive).
For the molecule `c1ccc2c(CC3=NCCN3)cccc2c1`, the results for the fluorescence ratio in assay [2] and in [5] were 1.03 (inactive) and 1.02 (inactive), respectively. Besides, the inhibition in [3] is -3.18% (inactive); in [4], -2.76% (inactive); in assay [14], -9.35% (inactive). Besides, the nuclear beta-catenin stimulation in assay [6] (at 10 µM) was 0.4% (inactive); in assay [6] (stimulation, at 2 µM), 1.1%. For the same molecule, in assay [7], the insulin secretion stimulation was -1.7% (inactive). Besides, in assay [8], the viability decrease is -2.25% (inactive). Also, the tube area decrease in assay [9] was 20.2% (inactive). Further, the GLP1 secretion stimulation in assay [10] is 2.8% (inactive). In addition, the inhibition of viability in assay [11] was -0.7% (inactive). Moreover, the results for the viability decrease (inhibition) in assay [12] and in [13] were 19.7% (inactive) and 8% (inactive), respectively. For the same molecule, in assay [15], the red/green cell ratio (normalised) is 0.84 (inactive). In addition, the results for the normalised cell number in assay [15] (setting [20]) and in assay [15] (setting [21]) were 1.03 and 0.86, respectively. The z-score in assay [16] (setting [22]) was -0.272 (inactive) and 0.214 (inactive) and 0.142 (inactive); in assay [16] (setting [23]), -0.0845 and -0.183 and -0.115. For the same molecule, the remaining NAD in [17] was 10 nM (inactive). Further, in assay [18], the luciferase signal is 44 AU (inactive). In addition, the log fold change Tl+ flux with F380Y was -0.0182 (inactive).
